Source: PubChem BioAssay (National Center for Advancing Translational Sciences (NCATS))
FLuc inh: Photinus pyralis luciferase inhibition; P08659; purified P. pyralis luciferase, luminescence, biochemical; Potency, µM (titrated, usually from 115 µM), most hits filed as inhibitors; 76,000 tested, 2.5% active; AID 1347043; further: nearly all actives have a fitted effect of over 65% in size
Target sequence (P08659 whole entry, looked up): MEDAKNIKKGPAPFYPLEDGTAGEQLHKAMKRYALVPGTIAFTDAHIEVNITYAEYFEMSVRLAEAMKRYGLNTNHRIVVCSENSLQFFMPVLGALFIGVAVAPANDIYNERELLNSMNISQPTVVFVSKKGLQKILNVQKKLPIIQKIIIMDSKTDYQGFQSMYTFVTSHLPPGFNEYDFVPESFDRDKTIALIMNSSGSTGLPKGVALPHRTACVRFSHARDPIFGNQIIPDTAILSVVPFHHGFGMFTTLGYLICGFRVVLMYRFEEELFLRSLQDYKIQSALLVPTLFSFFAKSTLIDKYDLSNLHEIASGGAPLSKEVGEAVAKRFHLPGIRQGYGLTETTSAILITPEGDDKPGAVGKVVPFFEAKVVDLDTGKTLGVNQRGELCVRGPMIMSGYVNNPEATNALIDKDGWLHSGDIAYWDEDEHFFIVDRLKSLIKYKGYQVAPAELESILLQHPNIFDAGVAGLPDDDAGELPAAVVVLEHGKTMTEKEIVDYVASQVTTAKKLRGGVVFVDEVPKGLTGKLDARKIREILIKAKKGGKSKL
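Purified P. pyralis luciferase (10nM final) in 50mM Tris acetate pH 7.5, 10mM Mg acetate, 0.01% Tween-20, 0.05% BSA with 10uM D-luciferin and 10uM ATP. Compounds titrated qHTS. Luminescence imaged on CCD.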
3T3 cytotox: kills NIH 3T3 cells; Potency, µM (top dose mostly 96.7 µM), without a hit: top-dose activity change, negative = cytotoxicity, hits mostly inhibitors; AID 1345082; 94,000 tested, 4.3% active; NIH 3T3 viability, CellTiter-Glo ATP luminescence, 48-72 h; further: nearly all actives have a fitted effect of over 55% in size
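Viability of NIH 3T3 cells after 48 or 72 hr compound treatment at 37 °C was assessed by CellTiter-Glo, with luminescence imaged following a 10 min room-temperature step.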
NPR1 antag: human Npr1 receptor antagonism; HEK293 hNpr1 GloSensor cGMP, ANP-stimulated luminescence; Potency, µM (highest dose often 46.3 µM), inactives show at the top dose activity change, negative = inhibition, most hits filed as inhibitors; 76,000 tested, 1.6% active; AID 1347048; calls by dose curve; further: nearly all actives have a fitted effect of over 60% in size
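Compound pre-incubated 30 min at room temperature on GloSensor-loaded HEK293 cells stably carrying hNpr1 and the pGS-40F cGMP biosensor. Stimulation uses hNppA at 0.1 nM final; luminescence is taken at baseline and 20 min post-agonist.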
HEK293 tox: HEK 293 cell cytotoxicity; HEK 293 viability, ATP luminescence (CellTiter-Glo), 48-72 h; Potency, µM (highest dose often 115 µM), for the others: at the top dose activity change, negative = cytotoxicity, usual class: inhibitors; 94,000 tested, 6.6% active; AID 1345083; further: nearly all actives have a fitted effect of over 60% in size
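250 HEK 293 cells/well; compound by pintool; incubated 48 or 72 hr at 37 degree Celsius; CellTiter-Glo added, 10 min RT, luminescence imaged.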
An asterisk follows results filed as active; i = inactive; ? = inconclusive; . = not tested or not shown; ! = not active in a repeat; [ ] = dose if it differs, or a comment. Sampled rows, rich in hits. Any-hit rate of the full collection: about 11%. Unless noted, the call rests on the fitted dose curve; in most records, active means well fitted curve in the direction sought with a large enough effect; inconclusive means small, poorly fitted or top-dose-only effect, or another doubt; inactive means no such curve, though single readings can be large; an effect the other way counts as inactive or inconclusive. On the % scale 0 is the no-effect control and ±100 the full control effect; potency means the concentration at half of the fitted maximal effect.

SMILES | FLuc inh | 3T3 cytotox | NPR1 antag | HEK293 tox
CSc1ccc(-c2cccc(CN3CCC(NC(=O)C4CCCC4)CC3)c2)cc1 | . | -2% | . | 0%
COc1ccc(C(=O)NCCNC(=O)c2cccc(-c3cc(F)ccc3OC)c2)cc1 | . | ? | . | 40µM*
O=C(Cc1ccccn1)NC1CCCN(CCn2nc3n(c2=O)CCCC3)C1 (centres undefined) | . | -20% | . | -3%
COc1ccc(C(=O)N2CCc3cn(C)c4cccc(c34)C2)c(C)c1 | i | ? | 3% | 22µM*
c1ccc(-c2noc(-c3cncnc3N3CCN(c4ccccc4)CC3)n2)cc1 | ? | ? | -21% | 45µM*
CC(C)C[C@@H]1N[C@H](C(=O)NCC2CC2)Cc2cn(Cc3ccncc3)c3cccc1c23 | i | ? | -16%[70.6 µM] | 35µM*
Cc1cc(F)ccc1-c1[nH]nc2ncc(-c3ccccc3)nc12 | i | ? | -14%[70.6 µM] | ?
CN(C)c1cccc(C(=O)NC2CCCN(c3cc(-c4ccccc4)[nH]n3)C2)c1 (centres undefined) | 35µM* | ? | -11% | ?
CN(Cc1ccccc1)C(=O)C[C@@H]1c2nc(NC(=O)C3CCC3)sc2C[C@@H]2[C@](C)(CO)[C@H](O)CC[C@]21C | i | ? | -22% | ?
CCOc1ccc(NC(=O)Cn2c(C)ccc(NC(=O)Nc3cccc(C)c3)c2=O)cc1 | ? | 28µM* | 0% | 40µM*
Cc1ccc(NC(=O)C2CCN(C(=O)c3ncn4c3COC(c3ccc(F)cc3)C4)CC2)c(C)c1 (centres undefined) | 35µM* | i | -4% | 1%
CN1CCN([C@H]2[C@@H]3OC[C@@H](O3)[C@@H](NC(=O)Nc3cccc(C#N)c3)[C@@H]2O)CC1 | i | -3%[174 µM] | 4%[70.6 µM] | -27%[172 µM]
COc1ncccc1Nc1cnc2ccc(-c3ccc(F)cc3)nn12 | i | ? | -2%[70.6 µM] | ?
COCCn1c(=O)c(C(=O)N2CCN(C(=O)Nc3ccc(Cl)cc3)CC2)nc2cccnc21 | . | -18% | . | -4%
COc1ccc(CNC(=O)C2CCCN(c3nccc(Nc4ccccc4F)n3)C2)cc1 (centres undefined) | . | 10µM* | . | 28µM*
CNC(=O)[C@H]1C[C@H](Oc2ccccc2)CN1Cc1cccn1C | i | 4% | -16% | ?
CCN1c2cc(C(=O)Nc3ccc(Cl)cc3)ccc2C(=O)N2CCCCCC21 (centres undefined) | i | ? | -7% | 45µM*
COc1ccc(CN2CCC(CO)(CN3CCCC3)CC2)cc1OC | i | ? | 5% | -23%
COc1ccc(C(=O)Nc2ccc3c(N4CCCCC4)ncnc3c2)cc1 | 25µM* | ? | 1% | 40µM*
CCN1c2cc(C(=O)Nc3cccc(OC)c3)ccc2C(=O)N2CCCC21 (centres undefined) | i | -28% | 5% | ?
Cc1cc(=O)n(CC(=O)Nc2cc(Cl)ccc2C)c(N(C)Cc2ccccc2)n1 | i | ? | -3% | 25µM*
O=C(Nc1ccc(=O)n2c1[C@@H]1C[C@@H](CN(C(=O)c3ccc(F)cc3)C1)C2)c1ccc2c(c1)OCO2 | i | 0% | -8% | -3%
Nc1nc(C2CC(N)C2)cc(N2CC(c3nc4ccccc4[nH]3)C2)n1 (centres undefined) | i | -4% | 5% | -13%
Cc1cc2c(-c3ccc(S(C)(=O)=O)cc3)nc(-c3c(C)noc3C)cc2[nH]1 | i | ? | ? | ?
CC(=O)NC1(C)CCCN(Cc2cccc(-c3ccc4c(ccn4C)c3)c2)C1 (centres undefined) | ? | 79µM* | ? | 56µM*
SMILES | FLuc inh | 3T3 cytotox | NPR1 antag | HEK293 tox
O=C(NCC1CCCCCC1)C1CCCN(c2nccc(Nc3ccccc3F)n2)C1 (centres undefined) | . | ? | . | 28µM*
c1cnc2nc(C3CCNC3)[nH]c2c1 (centres undefined) | i | -4%[174 µM] | 0%[70.6 µM] | -13%[230 µM]
COc1ccccc1-c1ccc(CN2CCC(NC(=O)N(C)C)C2)cc1 (centres undefined) | . | -20% | . | ?
Cc1ccc2nc3n(c2c1)[C@@H](CNCc1ccccc1)COC3 | i | ? | ? | ?
C#CCNC(=O)C1=NOC2CN(C(=O)c3ccn(C)n3)CC12 (centres undefined) | . | -12% | . | -7%
COc1cccc(C(=O)N2CCCC2C(=O)N2CCC(N3CCOCC3=O)CC2)c1 (centres undefined) | . | -2% | . | i
Cc1ccc(C(=O)N2CC(c3nnc(-c4ccc(C)cc4)o3)C3(CCOCC3)C2)cc1 (centres undefined) | i | i | -1% | 1%
CC(C)CC(=O)NC1CCCc2c1[nH]c1ccc(Cl)cc21 (centres undefined) | i | 20µM* | -13% | ?
COC[C@@H]1[C@H](C(=O)NCCc2c[nH]c3ccc(OC)cc23)CCC(=O)N1C | . | i | . | i
COc1ccc(NC(=O)CN2C(=O)NC(c3ccc(Cl)cc3)C3=C2COC3=O)cc1Cl (centres undefined) | ? | 25µM* | -21% | ?
C1=C(c2nc(-c3ccncc3)cc3c2ccn3Cc2cccnc2)CCOC1 | i | 22µM* | -3%[70.6 µM] | ?
COC1CN(c2cccc(F)c2)C12CCN(C(=O)NCCc1ccccc1)CC2 (centres undefined) | i | ? | 3% | 50µM*
Cc1nn2c(c1-c1cccnc1N1CCOCC1)N(Cc1ccccc1F)CCC2 | i | ? | -18%[70.6 µM] | ?
COc1ccc(-c2cc(N3CCCC(NC(=O)c4ccc(C)s4)C3)n[nH]2)cc1 (centres undefined) | 28µM* | ? | -14% | ?
O=C(Cc1ccc(Cl)cc1)N1CCC2(CC1)NC(=O)N(c1ccccc1Cl)N2 | i | 40µM* | -1% | 89µM*
COc1cc(F)ccc1-c1cn(C)c(=O)n2cc(CN3CCOCC3)nc12 | i | 112µM* | 3%[70.6 µM] | -8%[172 µM]
Cc1nnc(-c2cc(-c3cccc(N(C)C)c3)ccn2)n1Cc1ccccc1 | ? | 50µM* | 4%[70.6 µM] | 89µM*
CCNc1ccnc(NC2CCCc3c2cnn3-c2ccc(C)c(C)c2)n1 (centres undefined) | ? | 28µM* | 3% | 40µM*
CNC(=O)CCn1ncc2cc(OCc3ccccc3-c3cc(F)ccc3C)ccc21 | ? | 79µM* | -27%[70.6 µM] | 63µM*
O=C(Cc1ccccn1)NC1CCN(c2ccc3nnc(C4CC4)n3n2)CC1 | . | -25% | . | 2%
CCCCNC(=O)c1cccc2c1CCN2C(=O)c1ccc(F)cc1 | i | -23% | 5% | ?
COc1ccccc1N1CCN(C(=O)C(C)[C@@H]2CCc3c(C)cc(OCCN4CCOCC4)c(C)c3C2)CC1 (some centres undefined) | i | ? | ? | 22µM*
COc1ncccc1-c1cnc2[nH]cc(CC(=O)Nc3cccnc3)c2c1 | i | ? | ? | 89µM*
COC(=O)N1CCC2(C1)C(=O)N(CCc1ccccc1)c1ccccc12 (centres undefined) | i | ? | 0% | 63µM*!
Cc1cn2nc(C(=O)Nc3ccc(Cl)cc3)cc2c(N(C)Cc2ccccc2)n1 | i | -20% | 8% | -17%
